Holding throughout (experiment): DAPPL (digital affinity profiling via proximity ligation, sequencing); 10 mM Tris-HCl pH 7.5, 50 mM NaCl, 1 mM DTT, 4% glycerol, room temperature, 30 min; GST-TFs on glutathione beads, 16-mer random dsDNA library, 0.1% formaldehyde crosslink after washing; high values mean tight binding
Common to all, as to conditions: protein: recombinant; tags: N-terminal GST; dsDNA, one strand shown

The target of experiment [1] is T1, SPIC (Homo sapiens, UniProt Q8N5J4 1-248).
T1 sequence: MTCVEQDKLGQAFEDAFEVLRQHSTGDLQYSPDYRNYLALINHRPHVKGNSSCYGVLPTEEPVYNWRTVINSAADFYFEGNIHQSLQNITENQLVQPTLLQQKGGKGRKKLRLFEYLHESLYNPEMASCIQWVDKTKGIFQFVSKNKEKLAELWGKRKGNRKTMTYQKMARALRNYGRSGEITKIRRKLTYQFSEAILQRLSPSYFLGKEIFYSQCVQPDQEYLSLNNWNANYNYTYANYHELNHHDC
The procedure, abridged:
(§1)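 Binding signal is defined as a hexamer's read frequency for one factor over its frequency for the tag-only sample. To obtain reads, GST-fused human transcription factors were expressed in yeast, captured on glutathione beads, barcoded with DNA and pooled with that sample. Pools met 200 nmole of a 16-mer random double-stranded DNA library in Tris/NaCl/DTT/glycerol buffer for 30 min at room temperature before washing, 0.1% formaldehyde crosslinking, proximity ligation (BsaI/T4 ligase, 1 h, 37 °C), PCR and Illumina NextSeq500 sequencing.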

For experiment [2], the target named is T2, ELK1 (Homo sapiens, UniProt P19419 1-428).
T2 sequence: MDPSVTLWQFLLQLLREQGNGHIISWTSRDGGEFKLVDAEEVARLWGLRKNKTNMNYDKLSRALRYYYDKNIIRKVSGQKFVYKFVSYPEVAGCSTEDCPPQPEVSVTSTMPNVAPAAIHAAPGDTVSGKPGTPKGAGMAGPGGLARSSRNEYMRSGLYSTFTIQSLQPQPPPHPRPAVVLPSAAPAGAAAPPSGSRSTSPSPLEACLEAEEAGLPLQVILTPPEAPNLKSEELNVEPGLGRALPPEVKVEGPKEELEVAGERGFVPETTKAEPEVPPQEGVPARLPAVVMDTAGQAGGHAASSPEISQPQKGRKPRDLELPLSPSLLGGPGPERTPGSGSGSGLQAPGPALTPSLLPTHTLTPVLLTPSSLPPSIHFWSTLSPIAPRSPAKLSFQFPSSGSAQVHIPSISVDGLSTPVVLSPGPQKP
The procedure, abridged:
as §1

Experiment [3] deals with T3, GABPA (Homo sapiens, UniProt Q06546 1-454).
T3 sequence: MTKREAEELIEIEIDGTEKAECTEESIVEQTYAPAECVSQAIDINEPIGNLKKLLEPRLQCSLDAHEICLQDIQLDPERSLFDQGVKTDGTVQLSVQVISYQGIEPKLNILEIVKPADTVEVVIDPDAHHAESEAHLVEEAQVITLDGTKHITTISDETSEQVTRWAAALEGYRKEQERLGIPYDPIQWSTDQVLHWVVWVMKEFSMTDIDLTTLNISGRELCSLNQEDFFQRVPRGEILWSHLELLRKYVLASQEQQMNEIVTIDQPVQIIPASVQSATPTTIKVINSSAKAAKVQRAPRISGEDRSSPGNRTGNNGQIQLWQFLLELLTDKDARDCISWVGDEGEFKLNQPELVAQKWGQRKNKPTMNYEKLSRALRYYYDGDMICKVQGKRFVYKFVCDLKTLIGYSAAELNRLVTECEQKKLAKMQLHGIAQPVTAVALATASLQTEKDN
A digest of the protocol:
as §1

Experiment [4] addresses ELF1 (Homo sapiens, UniProt P32519 1-619). The procedure, abridged:
as §1

Experiment [5] deals with SPIB (Homo sapiens, UniProt Q01892 1-262). A digest of the protocol:
as §1

The target in experiment [6] is T4, ELK3 (Homo sapiens, UniProt P41970 1-407).
T4 sequence: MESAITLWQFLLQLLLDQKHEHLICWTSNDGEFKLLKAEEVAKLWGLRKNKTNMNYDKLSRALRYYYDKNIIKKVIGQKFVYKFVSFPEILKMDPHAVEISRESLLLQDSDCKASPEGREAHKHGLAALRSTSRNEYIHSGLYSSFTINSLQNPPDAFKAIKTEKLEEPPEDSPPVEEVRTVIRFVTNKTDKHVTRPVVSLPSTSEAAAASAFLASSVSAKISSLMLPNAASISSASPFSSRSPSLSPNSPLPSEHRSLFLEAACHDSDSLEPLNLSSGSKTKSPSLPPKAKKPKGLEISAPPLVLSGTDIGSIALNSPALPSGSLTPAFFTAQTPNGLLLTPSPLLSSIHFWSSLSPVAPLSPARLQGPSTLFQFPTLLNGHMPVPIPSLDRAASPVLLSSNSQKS
The procedure, abridged: as §1

Experiment [7] has as its target T5, ELK4 (Homo sapiens, UniProt P28324-2 1-405).
T5 sequence: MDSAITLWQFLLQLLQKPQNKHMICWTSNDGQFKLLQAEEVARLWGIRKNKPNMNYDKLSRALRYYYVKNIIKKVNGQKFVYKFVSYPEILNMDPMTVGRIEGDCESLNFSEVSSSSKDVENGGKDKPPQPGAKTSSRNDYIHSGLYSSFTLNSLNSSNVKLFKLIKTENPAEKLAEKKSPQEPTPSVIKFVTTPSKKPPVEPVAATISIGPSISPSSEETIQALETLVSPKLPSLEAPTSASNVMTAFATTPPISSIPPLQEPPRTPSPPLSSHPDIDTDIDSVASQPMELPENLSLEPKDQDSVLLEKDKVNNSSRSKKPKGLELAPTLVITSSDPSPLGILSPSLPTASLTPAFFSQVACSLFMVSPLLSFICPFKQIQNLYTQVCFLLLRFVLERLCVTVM
A digest of the protocol: as §1

Experiment [8] deals with T6, ERF (Homo sapiens, UniProt P50548 1-548).
T6 sequence: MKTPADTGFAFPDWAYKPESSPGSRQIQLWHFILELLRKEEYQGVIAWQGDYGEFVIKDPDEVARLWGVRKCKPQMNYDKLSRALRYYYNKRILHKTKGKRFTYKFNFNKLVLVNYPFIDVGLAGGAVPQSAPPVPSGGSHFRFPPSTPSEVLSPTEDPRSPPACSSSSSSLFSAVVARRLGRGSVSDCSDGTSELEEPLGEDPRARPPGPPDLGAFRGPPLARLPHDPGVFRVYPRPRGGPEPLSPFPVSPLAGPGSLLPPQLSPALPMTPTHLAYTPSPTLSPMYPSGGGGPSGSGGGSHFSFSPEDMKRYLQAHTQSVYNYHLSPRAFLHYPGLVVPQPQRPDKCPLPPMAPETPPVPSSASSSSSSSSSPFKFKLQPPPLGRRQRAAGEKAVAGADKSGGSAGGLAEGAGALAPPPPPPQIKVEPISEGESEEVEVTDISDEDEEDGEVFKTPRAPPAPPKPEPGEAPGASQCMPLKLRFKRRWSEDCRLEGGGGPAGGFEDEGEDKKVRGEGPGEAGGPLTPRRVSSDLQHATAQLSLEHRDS
A digest of the protocol:
as §1

The target of experiment [9] is T7, ETV3L (Homo sapiens, UniProt Q6ZN32 1-361).
T7 sequence: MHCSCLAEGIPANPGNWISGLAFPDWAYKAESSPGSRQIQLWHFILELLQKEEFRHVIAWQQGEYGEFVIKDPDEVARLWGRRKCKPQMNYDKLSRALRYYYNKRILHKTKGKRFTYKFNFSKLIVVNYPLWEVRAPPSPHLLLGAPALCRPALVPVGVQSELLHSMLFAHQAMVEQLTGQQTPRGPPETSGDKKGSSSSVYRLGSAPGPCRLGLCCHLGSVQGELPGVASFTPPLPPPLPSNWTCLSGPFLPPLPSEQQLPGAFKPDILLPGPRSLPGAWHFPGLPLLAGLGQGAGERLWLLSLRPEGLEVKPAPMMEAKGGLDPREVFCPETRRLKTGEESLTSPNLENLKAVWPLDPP
A digest of the protocol: as §1

Experiment [10] has as its target T8, ETS2 (Homo sapiens, UniProt P15036 1-469).
T8 sequence: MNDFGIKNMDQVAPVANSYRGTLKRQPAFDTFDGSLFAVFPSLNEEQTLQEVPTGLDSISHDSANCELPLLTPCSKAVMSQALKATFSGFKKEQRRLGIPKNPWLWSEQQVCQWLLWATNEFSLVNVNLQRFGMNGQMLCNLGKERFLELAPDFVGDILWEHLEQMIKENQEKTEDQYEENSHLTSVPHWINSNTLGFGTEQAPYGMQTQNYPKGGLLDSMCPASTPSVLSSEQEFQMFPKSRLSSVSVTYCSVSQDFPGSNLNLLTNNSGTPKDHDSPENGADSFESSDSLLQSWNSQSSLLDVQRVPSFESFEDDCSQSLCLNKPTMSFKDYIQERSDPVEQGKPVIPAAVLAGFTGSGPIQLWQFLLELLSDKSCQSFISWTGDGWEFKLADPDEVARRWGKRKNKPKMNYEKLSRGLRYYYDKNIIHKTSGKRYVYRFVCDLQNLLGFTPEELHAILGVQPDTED
A digest of the protocol: as §1

Experiment [11] has as its target T9, SPDEF (Homo sapiens, UniProt O95238 1-335).
T9 sequence: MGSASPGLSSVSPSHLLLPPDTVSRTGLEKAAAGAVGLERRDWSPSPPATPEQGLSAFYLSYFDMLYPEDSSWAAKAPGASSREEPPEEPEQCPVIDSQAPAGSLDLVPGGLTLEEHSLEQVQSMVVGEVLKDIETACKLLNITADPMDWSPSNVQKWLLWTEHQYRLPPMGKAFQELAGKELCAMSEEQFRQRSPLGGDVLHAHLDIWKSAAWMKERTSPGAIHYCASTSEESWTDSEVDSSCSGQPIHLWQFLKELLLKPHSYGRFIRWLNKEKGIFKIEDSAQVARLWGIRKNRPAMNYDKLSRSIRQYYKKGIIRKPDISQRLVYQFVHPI
A digest of the protocol: as §1

The source of these data is publication PMC7862700, “An all-to-all approach to the identification of sequence-specific readers for epigenetic DNA modifications on cytosine”.

ELF1, sequence (P32519 whole entry): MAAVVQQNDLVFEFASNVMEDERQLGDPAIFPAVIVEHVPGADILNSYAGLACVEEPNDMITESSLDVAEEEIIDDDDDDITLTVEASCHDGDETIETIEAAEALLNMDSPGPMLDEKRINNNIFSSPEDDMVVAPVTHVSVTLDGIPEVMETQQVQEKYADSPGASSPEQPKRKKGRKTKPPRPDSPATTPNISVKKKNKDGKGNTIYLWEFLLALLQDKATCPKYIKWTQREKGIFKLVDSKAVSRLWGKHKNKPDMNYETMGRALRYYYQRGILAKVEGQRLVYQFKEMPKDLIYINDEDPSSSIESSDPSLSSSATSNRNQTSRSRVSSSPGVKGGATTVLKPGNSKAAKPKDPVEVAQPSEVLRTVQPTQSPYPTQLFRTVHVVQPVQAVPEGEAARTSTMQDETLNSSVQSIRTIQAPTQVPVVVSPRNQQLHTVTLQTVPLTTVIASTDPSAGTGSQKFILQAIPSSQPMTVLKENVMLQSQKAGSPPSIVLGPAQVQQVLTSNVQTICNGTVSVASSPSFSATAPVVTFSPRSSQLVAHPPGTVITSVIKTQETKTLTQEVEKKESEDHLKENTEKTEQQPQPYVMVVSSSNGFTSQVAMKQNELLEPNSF
SPIB, sequence (Q01892 whole entry): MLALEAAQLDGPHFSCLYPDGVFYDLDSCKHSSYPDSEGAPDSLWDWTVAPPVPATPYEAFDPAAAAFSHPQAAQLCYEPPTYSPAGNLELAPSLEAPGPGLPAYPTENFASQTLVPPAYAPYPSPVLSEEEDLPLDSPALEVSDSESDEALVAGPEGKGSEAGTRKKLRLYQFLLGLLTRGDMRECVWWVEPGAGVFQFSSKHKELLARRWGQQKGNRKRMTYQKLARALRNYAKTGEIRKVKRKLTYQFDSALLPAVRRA

In the case of GCGCGT, the binding signal in experiment [1] was 1 fold enrichment (6-mer frequency, TF over GST control).

For AGACTC, the binding signal in [1] is 1.06 fold enrichment (6-mer frequency, TF over GST control).

Regarding GTATTG, the binding signal was 1.01 fold enrichment (6-mer frequency, TF over GST control) in experiment [2]; 1.04 fold enrichment (6-mer frequency, TF over GST control) in experiment [3]; 1.04 fold enrichment (6-mer frequency, TF over GST control) in experiment [4]; 1.1 fold enrichment (6-mer frequency, TF over GST control) in experiment [5]; 1.08 fold enrichment (6-mer frequency, TF over GST control) in [6]; 1.11 fold enrichment (6-mer frequency, TF over GST control) in experiment [1]. Besides, the binding signal is 1.05 fold enrichment (6-mer frequency, TF over GST control) in [7]; 1 fold enrichment (6-mer frequency, TF over GST control) in experiment [8]; 1.01 fold enrichment (6-mer frequency, TF over GST control) in experiment [9]; 1 fold enrichment (6-mer frequency, TF over GST control) in [10]; 1 fold enrichment (6-mer frequency, TF over GST control) in experiment [11].
